A selection: hits, their analogues and other compounds. The true share with any hit is near 12%.
JMJD2A Tudor inh = inhibitors of human JMJD2A Tudor domain. AlphaScreen JMJD2A-Tudor / H3K4me3 peptide binding. Potency, µM (series often up to 114 µM), without a hit: at the top dose activity change, negative = inhibition, most hits filed as inhibitors. AID 504339. actives 4.4% (n = 390,000). O75164; further: on the % scale 0 is the no-effect control and ±100 the full control effect; nearly all actives have a fitted effect of over 50% in size
BAZ2B inh = BAZ2B (human) inhibition; actives 4.4% (n = 360,000); Potency, µM (titrated, usually from 114 µM), for the others: at the highest dose activity change, negative = inhibition, actives largely listed as inhibitors; Q9UIF8; AlphaScreen BAZ2B-H3K14Ac peptide displacement; further: on the % scale 0 is the no-effect control and ±100 the full control effect; nearly all actives have a fitted effect of over 60% in size
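Multi-concentration screen (max 110 uM) measuring displacement of acetylated histone H3 peptide from BAZ2B by AlphaScreen, using 50 nM protein, 50 nM peptide and 10 ug/mL streptavidin donor plus Ni-chelate acceptor beads.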
Sfp PPTase inh = blocks B. subtilis Sfp PPTase activity. Q9F4F7. Biochemical Sfp PPTase activity, qHTS. Potency, µM, inactives show largest response in the series, negative = inhibition, most hits filed as inhibitors. actives 3.5% (n = 310,000);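 further: the enzyme is Sfp with the accession as filed and its product quenches rhodamine fluorescence; 0% = enzyme reaction without inhibitor and -100% = no enzyme wells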
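Compounds were incubated with enzyme (final 15 nM) for 15 min at room temperature before substrate addition started the reaction. Fluorescence at 525 nm excitation, 598 nm emission was recorded immediately and after 30 minutes.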
PLK1 PBD inh = inhibitors of human PLK1 polo-box domain binding. P53350. Plk1 PBD binding of FITC phosphopeptide, fluorescence polarization. Potency, µM, for the others: max response, negative = inhibition, usual class: inhibitors. actives 2.8% (n = 360,000); further: series mostly up to about 57 µM; on the % scale 0 is the no-effect control and ±100 the full control effect; nearly all actives have a fitted effect of over 65% in size
Target sequence (P53350 whole entry, looked up, the tested form may be a part): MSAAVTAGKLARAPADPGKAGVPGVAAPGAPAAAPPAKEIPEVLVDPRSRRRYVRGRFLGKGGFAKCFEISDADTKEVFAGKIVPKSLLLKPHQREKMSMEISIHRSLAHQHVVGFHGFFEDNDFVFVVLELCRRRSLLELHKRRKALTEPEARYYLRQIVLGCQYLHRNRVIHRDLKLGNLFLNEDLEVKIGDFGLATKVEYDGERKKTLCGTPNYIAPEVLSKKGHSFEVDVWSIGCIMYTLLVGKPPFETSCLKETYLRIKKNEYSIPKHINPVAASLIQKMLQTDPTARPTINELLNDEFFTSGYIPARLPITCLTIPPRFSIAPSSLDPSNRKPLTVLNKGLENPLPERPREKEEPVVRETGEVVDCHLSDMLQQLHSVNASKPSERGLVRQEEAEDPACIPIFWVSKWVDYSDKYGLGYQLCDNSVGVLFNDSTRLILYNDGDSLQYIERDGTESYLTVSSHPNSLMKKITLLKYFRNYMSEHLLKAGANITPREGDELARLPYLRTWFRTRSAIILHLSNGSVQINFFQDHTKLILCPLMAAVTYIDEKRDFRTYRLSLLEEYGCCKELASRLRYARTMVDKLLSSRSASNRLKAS
G9a inh = blocks human histone lysine methyltransferase G9a. Q96KQ7. G9a H3K9 monomethylation, AlphaScreen, 2 h. Potency, µM (doses to about 102 µM), for inactives: top-dose activity, negative = inhibition, actives largely listed as inhibitors. actives 8.8% (n = 350,000); further: on the % scale 0 is the no-effect control and ±100 the full control effect; nearly all actives have a fitted effect of over 75% in size
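Signal arises when biotinylated H3K9 peptide, once monomethylated, bridges streptavidin donor and antibody-captured acceptor beads. Enzyme at 20 nM was preincubated 15 min with test compounds; peptide 500 nM and SAM 20 uM then reacted for 2 h.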
HP1b binding inh = HP1-beta chromodomain-methylated histone interaction inhibition; P83916; AlphaScreen HP1-beta / biotin-H3K9me3 peptide binding; actives 0.56% (n = 390,000); AID 540317; Potency, µM (top dose mostly 114 µM), for the others: top-dose activity change, negative = inhibition, hits mostly inhibitors; further: nearly all actives have a fitted effect of over 70% in size
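AlphaScreen: HP1-beta (50 nM) preformed 30 min with biotin-H3(1-18)K9me3 peptide (50 nM) in PBS pH 7.4, 0.01% Tween-20. Compound added for 30 min at RT, then streptavidin donor/nickel chelate acceptor beads (10 ug/mL) for 30 min.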
* marks the source's active call; other numbers are inactive results; [ ] = remark or other dose. The call rests on the fitted dose curve; in most records, active means well fitted curve in the direction sought with a large enough effect; inconclusive means small, poorly fitted or top-dose-only effect, or another doubt; inactive means no such curve, though single readings can be large; an effect the other way counts as inactive or inconclusive. Potency means the concentration at half of the fitted maximal effect.

`COc1ccc2nc(NC(=S)N(C)C)sc2c1` gave JMJD2A Tudor inh 25µM*, BAZ2B inh inconclusive, Sfp PPTase inh inconclusive, PLK1 PBD inh 5.3µM*, G9a inh 1.4µM* and HP1b binding inh inconclusive.
Screening COCCNc1nc(C)c(C(C)=O)s1 returned JMJD2A Tudor inh -15%, BAZ2B inh -29%, Sfp PPTase inh 16%, PLK1 PBD inh -10%, G9a inh 40µM* and HP1b binding inh 45%.
O=C(CCl)c1ccc(Cc2ncc(C(F)(F)F)cc2Cl)s1 was read as JMJD2A Tudor inh 79µM*, BAZ2B inh inconclusive, Sfp PPTase inh -20%, PLK1 PBD inh 2.4µM*, G9a inh inconclusive and HP1b binding inh 30%.
S=c1[nH]nc(Cn2nnc3ccccc32)n1-c1ccccc1 was read as JMJD2A Tudor inh 6.3µM*, BAZ2B inh -16%, Sfp PPTase inh 5%, PLK1 PBD inh -4%, G9a inh 32µM* and HP1b binding inh 35%.
For O=C(NC(=S)N(CC1CCC1)CC1CCCO1)c1cccc([N+](=O)[O-])c1 (stereo unspecified) the results were JMJD2A Tudor inh -35%, BAZ2B inh inconclusive, Sfp PPTase inh -2%, PLK1 PBD inh -25%, G9a inh 50µM* and HP1b binding inh -4%.
CC(=O)NC(c1ccccc1)c1nc(-c2csc3ccccc23)cs1 (stereo unspecified) was read as PLK1 PBD inh -11%.
Screening COc1ccc2nc(SCC(=O)N3CCN(c4ccc(F)cc4)CC3)c(C#N)cc2c1 returned JMJD2A Tudor inh inconclusive, BAZ2B inh 8%, Sfp PPTase inh -21%, PLK1 PBD inh 3µM*, G9a inh inconclusive and HP1b binding inh inconclusive.
COc1ccccc1CNS(=O)(=O)c1ccc2[nH]c3c(c2c1)CCCCC3 was read as JMJD2A Tudor inh inconclusive, BAZ2B inh 18%[57.1 µM], G9a inh -7%[59 µM] and HP1b binding inh -15%.
O=C(NCc1cccc(F)c1)c1ccc(N2C(=O)Cn3c(cc4sccc43)C2=O)cc1 was read as JMJD2A Tudor inh 79µM*, BAZ2B inh -7%, Sfp PPTase inh 3%, PLK1 PBD inh inconclusive, G9a inh -5%[59 µM] and HP1b binding inh 0%.
For CCOC(=O)c1cnc(SCC(=O)c2ccccc2)nc1N the results were JMJD2A Tudor inh -20%, Sfp PPTase inh 45µM*, PLK1 PBD inh -23%, G9a inh 28µM* and HP1b binding inh 3%.
For Cc1ncoc1C(=O)N1CCCC(C(=O)c2ccc(C(F)(F)F)cc2)C1 (stereo unspecified) the results were JMJD2A Tudor inh -24%, BAZ2B inh -22%, Sfp PPTase inh 19%, PLK1 PBD inh -20%, G9a inh 25µM* and HP1b binding inh -31%.
For OCc1ccccc1N=c1ssnc1Cl the results were BAZ2B inh inconclusive, Sfp PPTase inh 8.9µM* and G9a inh -7%[2.33 µM].
O=S(=O)(NCC1CCC(NS(=O)(=O)c2c(F)cccc2F)CC1)c1ccc2c(c1)OCCO2 (stereo unspecified) was read as JMJD2A Tudor inh -14%, BAZ2B inh 12%, G9a inh 6%[12.7 µM] and HP1b binding inh 49%.
For O=C(N/N=C/C(Cl)=C/c1ccc([N+](=O)[O-])cc1)C(=O)Nc1cccc(C(=O)O)c1 the results were JMJD2A Tudor inh inconclusive, BAZ2B inh 56µM*, Sfp PPTase inh -29%, PLK1 PBD inh -7%, G9a inh inconclusive and HP1b binding inh 7%.
For CC(=O)N1CCc2cc(S(=O)(=O)CCC(=O)Nc3ccccc3F)ccc21 the results were JMJD2A Tudor inh 50µM*, BAZ2B inh -23%, Sfp PPTase inh 5%, PLK1 PBD inh 24µM*, G9a inh inconclusive and HP1b binding inh -19%.
For COc1ccccc1S(=O)(=O)Cc1ccc(C(=O)NCCN2CCCCCC2)o1 the results were JMJD2A Tudor inh -26%, BAZ2B inh 6%, Sfp PPTase inh 2%, PLK1 PBD inh inconclusive, G9a inh 50µM* and HP1b binding inh 53%.
`Cc1ccsc1C(=O)NNC(=O)Nc1ccc(Cl)c(Cl)c1` gave JMJD2A Tudor inh 3%[11.4 µM], BAZ2B inh 3%, Sfp PPTase inh -12%, PLK1 PBD inh inconclusive, G9a inh 15%[59 µM] and HP1b binding inh -17%.
`CCCc1nc2sc3c(SCC(=O)NCc4ccco4)ncnc3c2c2c1CCC2` gave JMJD2A Tudor inh 22µM*, BAZ2B inh 28µM*, Sfp PPTase inh 50µM*, PLK1 PBD inh inconclusive, G9a inh 40µM* and HP1b binding inh inconclusive.
Screening CCc1nc2cccnc2n1-c1ccc(CC(=O)Nc2ccc(C)cc2)cc1 returned JMJD2A Tudor inh 3%, BAZ2B inh -23%, G9a inh -34%[59 µM] and HP1b binding inh 50%.
`Cc1ccc(NC(=S)N(CCCN2CCOCC2)Cc2ccco2)cc1` gave JMJD2A Tudor inh -6%, BAZ2B inh -14%, Sfp PPTase inh -29%, PLK1 PBD inh inconclusive, G9a inh 40µM* and HP1b binding inh 26%.
Screening CCn1c(=O)cc(OCC(=O)Nc2cc(OC)c(OC)c(OC)c2)c2ccccc21 returned JMJD2A Tudor inh -18%, BAZ2B inh -19%, G9a inh -37%[59 µM] and HP1b binding inh 21%.
Screening CC(O)CNCCCOc1ccccc1OCc1ccccc1 (stereo unspecified) returned JMJD2A Tudor inh 3.2µM*, BAZ2B inh 50µM*, Sfp PPTase inh -13%, PLK1 PBD inh -9%, G9a inh 13µM* and HP1b binding inh -32%.
Screening CC(=O)N1N=C(c2cccs2)CC1c1ccco1 (stereo unspecified) returned JMJD2A Tudor inh -10%, BAZ2B inh -2%, Sfp PPTase inh 13%, PLK1 PBD inh 1%, G9a inh 0% and HP1b binding inh 19%.
Screening Cc1ccc2cc(C3CC(c4cccs4)=NN3S(C)(=O)=O)c(Cl)nc2c1 (stereo unspecified) returned JMJD2A Tudor inh -2%, BAZ2B inh -21%, Sfp PPTase inh 3%, PLK1 PBD inh 4%, G9a inh 2% and HP1b binding inh 47%.
COc1ccc(S(=O)(=O)NCC(c2ccco2)N2CCN(c3ccccc3)CC2)cc1OC (stereo unspecified) was read as JMJD2A Tudor inh inconclusive, BAZ2B inh inconclusive, G9a inh -8%[59 µM] and HP1b binding inh -6%.
For CC(C)(C)c1ccc(OCCCn2ccnc2)cc1 the results were JMJD2A Tudor inh 25µM*, BAZ2B inh 50µM*, Sfp PPTase inh -12%, PLK1 PBD inh -4%, G9a inh 22µM* and HP1b binding inh inconclusive.
Screening CCOc1ccc(CCNC(=O)CCNC(=O)c2ccco2)cc1OCC returned JMJD2A Tudor inh -12%, BAZ2B inh -21%, Sfp PPTase inh 15%, PLK1 PBD inh -12%, G9a inh 14% and HP1b binding inh 23%.
